SMILES strings stand for the structures. The panel holds about 83,000 compounds, 20% with a hit somewhere; the sample as a whole holds those more often.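 Method: cells in 96-well plates; compound added at one concentration; 48 h incubation; percent growth measured; values under 10 scored active.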 Unmarked numbers belong to inactive results. The source made the active and inactive calls.

This experiment deals with M14 melanoma. As to the kind of experiment: NCI-60 one-dose screen, 48 h (100 = growth as untreated, 0 = no growth, -100 = all killed). The settings on record: 10 µM unless noted.
Take `NC1=NC(c2cccc(Br)c2)c2sc3ccc(Cl)cc3c2N1` (stereo unspecified): the growth is 98.4%.
Turning to `CCCCn1c(-c2ccc(-c3nc(-c4ccc(Cl)cc4)no3)cc2)nc(-c2ccccc2)c1-c1ccccc1`, the growth was 94.4%.
Consider `CCc1ccccc1-n1c(N)c(C#N)c(-c2ccc(Cl)cc2)c(C#N)c1=O`, for which the growth was 104%.
As for `Cc1ccc(/C=N\NC(=O)c2[nH]c3ccc(F)cc3c2-c2ccccc2)cc1`, the growth was 24.1%.
For `COc1ccc(/C=C/c2c(C(=O)/C=C/c3ccc(C(F)(F)F)cc3)c(C)nc3ccccc23)cc1`, the growth was -15% (active).
The result for `Cc1c(C(=O)/C=C/Nc2c(Cl)cc(S(N)(=O)=O)cc2Cl)sc2nc3ccccc3n12` reads 106%; that for `CC(=O)N1N=C(c2ccc(Nc3nc(Nc4ccc(F)cc4)nc(Nc4ccc(Cl)cc4)n3)cc2)CC1c1ccc(Cl)cc1` (stereo unspecified), 108%.
The figure for `COc1ccccc1/C=C1\Oc2cc(OCCN3CCC(Cc4ccccc4)CC3)ccc2C1=O` is 65.9%; for `Cc1nc2ccccc2c(/C=C/c2ccccc2)c1C(=O)/C=C/c1ccc(C(F)(F)F)cc1` it is -31.3% (active).
Consider `Cc1[nH]c(C(=O)Nc2ccc(C(=O)N3CCNCC3)cc2OC(C)C)c(Cl)c1Cl`, for which the growth is 45.5%.
The figure for `CN1C(=O)N(C)C2Nn3c(s/c(=C\c4ccccc4)c3=O)=NC21` (stereo unspecified) is 97.8%.
As to `COc1ccc([C@H]2c3cc(OC)c(OC)cc3C=C(C=O)C2CO)cc1OC` (stereo partly specified), the growth is 35.7%.
Regarding `O=c1n(Cc2ccc3ccccc3c2)ccn1Cc1ccc2ccccc2c1`, the growth was 93.3%.
On to `N/C(=N\c1nc2ccccc2s1)NC(=O)Nc1cccc2ccccc12`, for which the growth was 5.44% (active).
The result for `O=C(N=c1oc2ccccc2cc1-c1cc2ccccc2[nH]1)Nc1ccc(Cl)cc1` reads 79.6%.
On to `Fc1cc(-c2nnc3sc(-c4ccc(Cl)cc4Cl)nn23)c(Cl)cc1Cl`, for which the growth was 97.5%.
The result for `CSc1ccc2c(c1)c(CCN)c(C)n2Cc1ccc(Cl)c(Cl)c1` reads -85% (active).
`OC(c1ccccc1)C(NC(Cc1ccccc1)c1ccccc1)c1ccccc1` (stereo unspecified): the growth was 91.8%.
As to `O=C(/C=C/c1ccc([N+](=O)[O-])o1)NNC(=O)c1cc2ccccc2cc1O`, the growth is -93.3% (active).
The figure for `CCCCCCCCCCCCCCCCCCOc1ccccc1CC(=O)OCC[N+](CC)(CC)CC` is 26.8%; for `Cc1c(C(=O)NCCN2CCOCC2)cn2ncnc(Oc3ccc(NC(=O)Nc4ccc(Cl)c(C(F)(F)F)c4)cc3)c12` it is 3.71% (active); for `Cc1ccc2c(n1)C(=O)C(Cl)=C(Nc1ccccc1C(C)C)C2=O` it is 63%.
The result for `Nc1cc2c(cc1Br)-c1cc(Cl)ccc1C2=O` reads 105%.
In the case of `Cc1nn(-c2ccccc2)c2c1N=c1s/c(=C\c3ccc(C(F)(F)F)cc3)c(=O)n1CN2`, the growth is 69.4%.
The figure for `COc1ccc2c(c1)/C(=C/c1sc(=S)n(Cc3ccco3)c1O)C=N2` is 11.8%.
The result for `COc1nc2ccccc2cc1-c1nc2c(cnn2-c2ccccc2)c(=O)[nH]1` reads 23.9%; that for `Cc1[nH]c(C(=O)Nc2ccc(C(=O)NCCN)cc2OC(C)C)c(Cl)c1Cl`, -31.1% (active); that for `CC(C)c1cc(C(C)C)c(S(=O)(=O)Oc2ccc(NC(=O)c3ccc(Cl)cc3)cc2)c(C(C)C)c1`, 36.2%.
As to `CN1C(=O)CNC(=O)[C@H](NC(=O)c2nc3ccccc3cc2O)CSSC[C@H]1C(=O)NCCCc1nc2ccccc2cc1O`, the growth is 14.3%.
In the case of `O=S(=O)(Nc1ccc(-c2nc(-c3cccc(OCCN4CCOCC4)c3)c(-c3ccnc(Br)c3)[nH]2)cc1)c1ccccc1`, the growth is 36.8%.
The result for `COc1ccc(-c2cc3c4c(nc5ccccc5c4c2)CC(c2cc(OC)c(OC)c(OC)c2)O3)cc1` (stereo unspecified) reads 57.5%.
For the molecule `COc1ccc(/C=N/Nc2cc(=O)[nH]c3ccc(Cl)cc23)cc1`, the growth is 54.8%.
Take `COc1ccc(S(=O)(=O)n2c3ccccc3n3ncc(-c4nnc(C)o4)c23)cc1`: the growth is 15.4%.
The result for `CCc1cccc2c3c(sc12)C(c1ccc(Cl)cc1)C(C#N)=C(N)O3` (stereo unspecified) reads 5.36% (active).
The figure for `Cc1cc(-c2cc(C)c(N)cc2C)c(C)cc1N` is 65.6%.
The figure for `O=C(Nc1ccc(F)cc1F)c1cc(F)ccc1O` is 25.6%.

The values above are taken from PubChem BioAssay (NCI).
